Where a name gives a salt, the structure may show the parent alone. ± gives the standard deviation.

The test system of the assay is Jurkat. As to the kind of experiment: cell count relative to DMSO control (fraction of control); higher = more cells (less growth inhibition). As to conditions: 48 h.
For `O=C1CCc2ccc(OCCCCN3CCN(c4cccc(Cl)c4Cl)CC3)cc2N1` [Aripiprazole] (concentration: 25 µM), the cell count came out at 0.89 ± 0.092.

`NCCCC(O)(P(=O)(O)O)P(=O)(O)O` [Alendronate·Na Trihydrate] (concentration: 25 µM): the cell count is 0.282 ± 0.11.

`CO[C@H]1/C=C/O[C@@]2(C)Oc3c(C)c(O)c4c(O)c(c(/C=N/N5CCN(C6CCCC6)CC5)c(O)c4c3C2=O)NC(=O)/C(C)=C\C=C\[C@H](C)[C@H](O)[C@@H](C)[C@@H](O)[C@@H](C)[C@H](OC(C)=O)[C@@H]1C` [Rifapentine] (concentration: 25 µM) had a cell count of 0.275 ± 0.088.

Regarding `C[C@H](N)[C@H](O)c1cccc(O)c1` [Metaraminol Bitartrate] (concentration: 25 µM), the cell count is 0.774 ± 0.12.

Compound `CC(=O)O[C@H]1C[C@@H]2CC[C@@H]3[C@H](CC[C@@]4(C)[C@H]3C[C@H]([N+]3(C)CCCCC3)[C@@H]4OC(C)=O)[C@@]2(C)C[C@@H]1N1CCCCC1` [Vecuronium Bromide] (concentration: 25 µM) came in with a cell count of 0.294 ± 0.13.

`CC(=O)OCC[N+](C)(C)C` [Acetylcholine Chloride] (concentration: 25 µM) had a cell count of 0.68 ± 0.19.

The compound `CC(CN(C)C)CN1c2ccccc2CCc2ccccc21` (stereo not given) [Trimipramine Maleate] (concentration: 25 µM) returned a cell count of 0.834 ± 0.056.

In turn, `CCCCC(=O)N(Cc1ccc(-c2ccccc2-c2nnn[nH]2)cc1)[C@H](C(=O)O)C(C)C` [Valsartan] (concentration: 25 µM) gave a cell count of 0.976 ± 0.11.

For the compound `NCCNCCNCCN` [Trientine Dihydrochloride] (concentration: 25 µM), the cell count was determined as 1.02 ± 0.14.

Consider `CCN(CC)C(=O)C1(c2ccccc2)CC1CN` (stereo not given) [Milnacipran·HCl] (concentration: 25 µM), for which the cell count is 0.792 ± 0.1.

`CCCN[C@H]1CCc2nc(N)sc2C1` [Pramipexole Dihydrochloride Monohydrate] (concentration: 25 µM) registered a cell count of 0.631 ± 0.011.

The compound `CC(=O)NS(=O)(=O)c1ccc(N)cc1` [Sulfacetamide·Na] (concentration: 25 µM) displayed a cell count of 0.78 ± 0.07.

Consider `CCN1CC(CCN2CCOCC2)C(c2ccccc2)(c2ccccc2)C1=O` (stereo not given) [Doxapram·HCl] (concentration: 25 µM), for which the cell count stood at 1.01 ± 0.015.

In turn, `O=C(O)c1cc(-c2ccc(F)cc2F)ccc1O` [Diflunisal] (concentration: 25 µM) came in with a cell count of 0.666 ± 0.13.

Consider `CC(C)NCC(O)COc1cccc2ccccc12` (stereo not given) [Propranolol·HCl] (concentration: 25 µM), for which the cell count came to 0.633 ± 0.015.

The compound `Cc1ncc([N+](=O)[O-])n1CCO` [Metronidazole] (concentration: 25 µM) yielded a cell count of 0.75 ± 0.047.

`CN1CCCC(n2nc(Cc3ccc(Cl)cc3)c3ccccc3c2=O)CC1` (stereo not given) [Azelastine·HCl] (concentration: 25 µM) displayed a cell count of 0.457 ± 0.02.

Take `CC[C@@H]1/C=C(\C)C[C@H](C)C[C@H](OC)[C@H]2O[C@@](O)(C(=O)C(=O)N3CCCC[C@H]3C(=O)O[C@H](/C(C)=C/[C@@H]3CC[C@H](Cl)[C@H](OC)C3)[C@H](C)[C@@H](O)CC1=O)[C@H](C)C[C@@H]2OC` [Pimecrolimus] (concentration: 25 µM): the cell count stood at 0.692 ± 0.099.

`Clc1ccc(CO/N=C(\Cn2ccnc2)c2ccc(Cl)cc2Cl)c(Cl)c1` [Oxiconazole Nitrate] (concentration: 25 µM) showed a cell count of 0.87 ± 0.18.

Compound `CC1=C(C/C=C(\C)CCC[C@H](C)CCC[C@H](C)CCCC(C)C)C(=O)c2ccccc2C1=O` [Phytonadione] (concentration: 25 µM) came in with a cell count of 0.886 ± 0.1.

Take `CC1=C(/C=C/C(C)=C/C=C/C(C)=C\C(=O)O)C(C)(C)CCC1` [Isotretinoin (13-Cis-Retinoic Acid)] (concentration: 25 µM): the cell count was determined as 1.02 ± 0.11.

`O=C(CCCN1CC=C(n2c(=O)[nH]c3ccccc32)CC1)c1ccc(F)cc1` [Droperidol] (concentration: 25 µM) had a cell count of 0.812 ± 0.095.

Turning to `CN1CCN2c3ncccc3Cc3ccccc3C2C1` (stereo not given) [Mirtazapine] (concentration: 25 µM), the cell count was determined as 0.951 ± 0.02.

As to `CC(=O)[C@H]1CC[C@H]2[C@@H]3CCC4=CC(=O)CC[C@]4(C)[C@H]3CC[C@]12C` [Progesterone] (concentration: 25 µM), the cell count turned out to be 0.755 ± 0.052.

With `CNS(=O)(=O)Cc1ccc2[nH]cc(CCN(C)C)c2c1` [Sumatriptan Succinate] (concentration: 25 µM), the cell count stood at 0.738 ± 0.1.

(Values after the supplement of paper PMC4709259.)
